The results in this text go back to PMC8384837, “Expanding the binding specificity for RNA recognition by a PUF domain”.

Holding throughout (assay): yeast three-hybrid, YBZ-1, SC-Leu-His + 0.5 mM 3-AT, 4 days
Holding throughout (conditions): tags: N-Gal4 AD-HA kept; label: inside an RPR1-promoter hybrid RNA with tandem MS2 sites; ssRNA

In one assay the target is T1, PUM1 PUF domain R6-SWR (Homo sapiens, UniProt Q14671 828-1176, N1043S;Y1044W;Q1047R).
T1 sequence: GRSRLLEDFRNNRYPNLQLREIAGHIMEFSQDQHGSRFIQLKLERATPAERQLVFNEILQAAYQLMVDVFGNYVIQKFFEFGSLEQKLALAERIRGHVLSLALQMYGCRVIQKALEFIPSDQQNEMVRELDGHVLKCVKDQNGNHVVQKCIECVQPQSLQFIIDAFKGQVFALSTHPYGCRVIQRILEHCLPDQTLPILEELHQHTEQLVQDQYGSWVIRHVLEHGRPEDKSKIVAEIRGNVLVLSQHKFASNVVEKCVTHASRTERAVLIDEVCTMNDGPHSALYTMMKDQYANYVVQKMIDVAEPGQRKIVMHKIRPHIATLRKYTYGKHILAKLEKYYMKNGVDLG
A digest of the protocol:
(§1)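 Each repeat of the Pumilio-1 PUF domain was randomized at its three base-contacting residues, and these libraries were co-expressed from a centromeric plasmid with matching RNA elements in strain YBZ-1. After four days on SC-Leu (input) or SC-Leu-His + 0.5 mM 3-AT (selection), the repeat regions were PCR-amplified and Illumina-sequenced. The interaction score compares variant frequency between input and selection as a log change, computed in log2 with a pseudocount of 1 for absent variants.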

The target of the next assay is PUM1 PUF domain R8-RYA (Homo sapiens, UniProt Q14671 828-1176, N1122R;Q1126A). A digest of the protocol: as §1
Another assay concerns the target PUM1 PUF domain R7-LHG (Homo sapiens, UniProt Q14671 828-1176, S1079L;N1080H;E1083G). In a few lines: as §1
The target of another assay is PUM1 PUF domain R5-EHR (Homo sapiens, UniProt Q14671 828-1176, C1007E;R1008H;Q1011R). In a few lines:
as §1

The next assay concerns the target PUM1 PUF domain R4-ALS (Homo sapiens, UniProt Q14671 828-1176, N971A;H972L;Q975S). A digest of the protocol:
as §1

The target in the next assay is PUM1 PUF domain R5-HRG (Homo sapiens, UniProt Q14671 828-1176, C1007H;Q1011G). In a few lines: as §1
The target of a further assay is PUM1 PUF domain R3-CPT (Homo sapiens, UniProt Q14671 828-1176, R936P;Q939T). In a few lines: as §1
The target in another assay is PUM1 PUF domain R3-CRP (Homo sapiens, UniProt Q14671 828-1176, Q939P). In a few lines: as §1
Another assay addresses PUM1 PUF domain R3-LRT (Homo sapiens, UniProt Q14671 828-1176, C935L;Q939T). A digest of the protocol:
as §1

The next assay deals with PUM1 PUF domain R3-GFP (Homo sapiens, UniProt Q14671 828-1176, C935G;R936F;Q939P). A digest of the protocol: as §1

Turning to “GGCUAGAACUAGUGGAUCCCCCGGCGCCCGGCGGCUCGAGCCCGGGUAAGUGCAAAUAGUCUGCAUGCCGCCGGGCGCCAUGCCUGCAGGUCGACUCUAGAAAACAUG”, the binding signal in the assay with PUM1 PUF domain R6-SWR is 7.3 log2 enrichment (interaction score).
For the sequence “GGCUAGAACUAGUGGAUCCCCCGGCGCCCGGCGGCUCGAGCCCGGGUAAGCGUAAAUAGUCUGCAUGCCGCCGGGCGCCAUGCCUGCAGGUCGACUCUAGAAAACAUG”, the binding signal with PUM1 PUF domain R8-RYA was 6.7 log2 enrichment (interaction score).
Take “GGCUAGAACUAGUGGAUCCCCCGGCGCCCGGCGGCUCGAGCCCGGGUAAGUUUAAAUAGUCUGCAUGCCGCCGGGCGCCAUGCCUGCAGGUCGACUCUAGAAAACAUG”: the binding signal in the assay with PUM1 PUF domain R7-LHG is 4.5 log2 enrichment (interaction score).
Take “GGCUAGAACUAGUGGAUCCCCCGGCGCCCGGCGGCUCGAGCCCGGGUAAGUGUAAAUAGUCUGCAUGCCGCCGGGCGCCAUGCCUGCAGGUCGACUCUAGAAAACAUG”: the binding signal with PUM1 PUF domain R5-EHR was 3.38 log2 enrichment (interaction score); in the assay with PUM1 PUF domain R4-ALS it was 4.11 log2 enrichment (interaction score); in the assay with PUM1 PUF domain R5-HRG it was 0.26 log2 enrichment (interaction score); with PUM1 PUF domain R3-CPT, 2.54 log2 enrichment (interaction score); with PUM1 PUF domain R3-CRP it was 4.84 log2 enrichment (interaction score); with PUM1 PUF domain R6-SWR, 8.07 log2 enrichment (interaction score).
For “GGCUAGAACUAGUGGAUCCCCCGGCGCCCGGCGGCUCGAGCCCGGGUAAGUGUCAAUAGUCUGCAUGCCGCCGGGCGCCAUGCCUGCAGGUCGACUCUAGAAAACAUG”, the binding signal with PUM1 PUF domain R5-HRG was 1.78 log2 enrichment (interaction score).
Same read-out and setting: in the case of “GGCUAGAACUAGUGGAUCCCCCGGCGCCCGGCGGCUCGAGCCCGGGUAAGUGUUAAUAGUCUGCAUGCCGCCGGGCGCCAUGCCUGCAGGUCGACUCUAGAAAACAUG” it was 3.89 log2 enrichment (interaction score).
In the case of “GGCUAGAACUAGUGGAUCCCCCGGCGCCCGGCGGCUCGAGCCCGGGUAAGUGUAAGUAGUCUGCAUGCCGCCGGGCGCCAUGCCUGCAGGUCGACUCUAGAAAACAUG”, the binding signal with PUM1 PUF domain R3-LRT is 4.37 log2 enrichment (interaction score); in the assay with PUM1 PUF domain R3-CRP, 1.62 log2 enrichment (interaction score).
“GGCUAGAACUAGUGGAUCCCCCGGCGCCCGGCGGCUCGAGCCCGGGUAAGUGUAAUUAGUCUGCAUGCCGCCGGGCGCCAUGCCUGCAGGUCGACUCUAGAAAACAUG”: the binding signal in the assay with PUM1 PUF domain R3-LRT was 1.36 log2 enrichment (interaction score); in the assay with PUM1 PUF domain R3-GFP, 4.82 log2 enrichment (interaction score); with PUM1 PUF domain R3-CPT, 1.02 log2 enrichment (interaction score); with PUM1 PUF domain R3-CRP it was 1.1 log2 enrichment (interaction score).
With “GGCUAGAACUAGUGGAUCCCCCGGCGCCCGGCGGCUCGAGCCCGGGUAAGUCUAAAUAGUCUGCAUGCCGCCGGGCGCCAUGCCUGCAGGUCGACUCUAGAAAACAUG”, in the assay with PUM1 PUF domain R7-LHG, the binding signal is 3.19 log2 enrichment (interaction score).
